Data published in PubChem BioAssay (Tox21).
Where “and” joins values, the source holds several entries; their conditions need not be identical. Equal values may be shown once. Results filed as inconclusive are left out. A call without a number means that no potency is given here. Some structures have more than one record in an assay (separate samples or runs), and their calls can disagree. Calls of active or inactive are those of the source. Unless noted, calls come from the whole dose curve.

How the values were obtained:
[1] = molecular target: Gonadotropin-releasing hormone receptor (Homo sapiens) (UniProt P30968); assay: Human gonadotropin-releasing hormone receptor (GnRHR) small molecule agonists, calcium flux assay in GnRHR-HEK293 cells (AID 1920063); note: nearly all actives have a fitted effect of over 35% in size
Chain of Gonadotropin-releasing hormone receptor (Homo sapiens) (P30968 whole entry, looked up): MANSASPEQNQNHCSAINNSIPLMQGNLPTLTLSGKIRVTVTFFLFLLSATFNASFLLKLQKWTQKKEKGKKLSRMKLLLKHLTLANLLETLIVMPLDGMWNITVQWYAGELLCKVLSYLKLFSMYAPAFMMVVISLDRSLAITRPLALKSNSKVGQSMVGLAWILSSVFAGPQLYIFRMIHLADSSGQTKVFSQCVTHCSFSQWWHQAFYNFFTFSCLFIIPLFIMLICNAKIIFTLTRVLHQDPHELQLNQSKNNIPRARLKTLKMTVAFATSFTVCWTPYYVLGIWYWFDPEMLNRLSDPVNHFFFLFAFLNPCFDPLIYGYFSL
How it was run: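 Agonist mode: compounds at 15 concentrations, in triplicate, went onto calcium dye-loaded GnRHR-HEK293 cells. Intracellular calcium was then followed as 480/540 nm fluorescence at 1 s intervals over 3 min.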

[2] = molecular target: KiSS-1 receptor (Homo sapiens) (UniProt Q969F8); assay: Human kisspeptin (KISS1R) small molecule agonists, calcium flux assay in KISS1R-HEK293 cells (AID 1920064; active = well fitted activation curve with a large enough effect in the repeat runs)
Chain of KiSS-1 receptor (Homo sapiens) (Q969F8 whole entry, looked up): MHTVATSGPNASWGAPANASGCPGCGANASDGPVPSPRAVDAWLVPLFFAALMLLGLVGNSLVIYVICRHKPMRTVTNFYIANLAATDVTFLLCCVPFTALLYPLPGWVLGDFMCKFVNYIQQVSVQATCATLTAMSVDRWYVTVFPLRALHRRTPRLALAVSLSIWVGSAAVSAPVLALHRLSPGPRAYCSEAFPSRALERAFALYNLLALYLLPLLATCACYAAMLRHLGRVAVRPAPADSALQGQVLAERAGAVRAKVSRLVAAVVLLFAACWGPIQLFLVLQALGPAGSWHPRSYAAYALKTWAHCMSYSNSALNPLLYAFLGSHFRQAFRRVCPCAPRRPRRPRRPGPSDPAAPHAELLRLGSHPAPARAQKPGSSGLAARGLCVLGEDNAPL
How it was run: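 Agonist mode: intracellular calcium rise tracked at 1 s intervals over 3 min (480/540 nm) immediately after compound addition to dye-loaded KISS1R-HEK293 stable cells. Each compound tested at 15 concentrations in triplicate.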

[3] = G protein-coupled receptor (GPCR) small molecule agonists, calcium flux assay: HEK293 wild type cell line counter screen (AID 1920065)
How it was run: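 Calcium flux counter screen: compound added in agonist mode at 15 concentrations in triplicate to dye-loaded parental HEK293 cells. Fluorescence (480/540) read kinetically for 3 min; ATP served as positive control.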

[4] = p53 small molecule agonists, cell-based qHTS assay with human liver microsomes (AID 1963577);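 note: p53 response element beta-lactamase reporter cells with liver microsomes plus NADPH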
How it was run: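 HLM-supplemented p53RE-bla reporter assay: 16 h compound exposure at 37 C, microsomes and NADPH each 0.5 mg/mL final, read by fluorescence intensity.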

[5] = p53 small molecule agonists, cell-based qHTS assay with rat liver microsomes (AID 1963578); note: potency is the fitted concentration of half-maximal effect
How it was run: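 Quantitative HTS of the Tox21 10K library: p53RE-bla cells, rat liver microsomes plus NADPH at 0.5 mg/mL final each, 16 h at 37 C, beta-lactamase fluorescence detection.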

[6] = p53 small molecule agonists, cell-based qHTS assay with human liver microsomes: qHTS cell viability counter screen (AID 1963579); note: nearly all actives have a fitted effect of over 45% in size
How it was run: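 Viability of p53RE-bla cells is measured as CellTiter-Glo luminescence following a 16 h, 37 C incubation with compound, liver microsomes from human donors and NADPH.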

[7] = p53 small molecule agonists, cell-based qHTS assay: qHTS cell viability counter screen (AID 1963581); note: nearly all actives have a fitted effect of over 45% in size
How it was run: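 Counter screen read by CellTiter-Glo luminescence (ATP content, 30 min at room temperature), run in the same wells as the beta-lactamase reporter read. HCT-116 p53RE-bla cells saw compounds for 16 h at 37 C.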

[8] = cAMP Responsive Elements (CRE) small molecule antagonists, cell-based qHTS assay (AID 1963591; active = well fitted inhibition curve with a large enough effect in the signal ratio in the repeat runs, not every such curve was filed as active; the % refers to the signal ratio)
How it was run: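 Antagonist mode: compounds are added alongside the adenylyl cyclase activator NKH477 (0.25 uM final) to CRE-bla HEK293T cells for 3 h. LiveBLAzer FRET substrate, 2 h at room temperature, reports bla expression.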

[9] = molecular target: Beta-2 adrenergic receptor (Homo sapiens) (UniProt P07550); assay: Adrenergic beta2 receptor (ADRB2) small molecule antagonists, cell-based qHTS assay (AID 1963592); note: nearly all actives have a fitted effect of over 50% in size; note: potency is the fitted concentration of half-maximal effect
Chain of Beta-2 adrenergic receptor (Homo sapiens) (P07550 whole entry, looked up): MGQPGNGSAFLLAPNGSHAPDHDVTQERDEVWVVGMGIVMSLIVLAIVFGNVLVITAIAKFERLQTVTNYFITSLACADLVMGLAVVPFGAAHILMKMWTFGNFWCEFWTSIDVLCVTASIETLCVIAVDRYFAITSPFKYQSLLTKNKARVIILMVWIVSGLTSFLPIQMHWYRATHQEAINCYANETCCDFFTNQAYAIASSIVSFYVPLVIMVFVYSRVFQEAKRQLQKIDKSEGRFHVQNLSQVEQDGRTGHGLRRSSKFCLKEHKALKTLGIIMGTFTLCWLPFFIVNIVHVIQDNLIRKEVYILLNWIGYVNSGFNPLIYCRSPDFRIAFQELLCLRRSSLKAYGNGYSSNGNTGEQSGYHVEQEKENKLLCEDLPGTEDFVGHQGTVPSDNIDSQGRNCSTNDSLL
How it was run: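 Assay format: CHO-ADRB2 cells, 18-20hr seeding at 37C/5% CO2, then compound plus 1nM isoproterenol agonist mix for 0.5hr RT. Homogeneous time-resolved fluorescence cAMP detection after 1hr, expressed as 665/615 nm ratio.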

[10] = molecular target: D(2) dopamine receptor (Homo sapiens) (UniProt P14416); assay: Dopamine D2 receptor (DRD2) small molecule agonists, cell-based qHTS assay (AID 1963594); note: nearly all actives have a fitted effect of over 35% in size; note: potency is the fitted concentration of half-maximal effect
Chain of D(2) dopamine receptor (Homo sapiens) (P14416 whole entry, looked up): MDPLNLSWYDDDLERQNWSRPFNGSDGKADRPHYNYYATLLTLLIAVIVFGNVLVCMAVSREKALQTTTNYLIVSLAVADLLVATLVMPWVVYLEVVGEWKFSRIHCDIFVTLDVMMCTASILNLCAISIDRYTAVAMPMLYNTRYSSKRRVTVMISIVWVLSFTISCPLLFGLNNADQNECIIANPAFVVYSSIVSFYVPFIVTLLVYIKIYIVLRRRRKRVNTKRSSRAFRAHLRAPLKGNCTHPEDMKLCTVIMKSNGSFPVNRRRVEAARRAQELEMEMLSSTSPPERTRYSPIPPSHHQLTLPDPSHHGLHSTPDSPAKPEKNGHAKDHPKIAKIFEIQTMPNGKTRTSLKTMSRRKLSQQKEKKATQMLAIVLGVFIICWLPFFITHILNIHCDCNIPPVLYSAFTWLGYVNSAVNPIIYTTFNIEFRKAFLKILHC
How it was run: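 HEK293 cells stably expressing human DRD2, pre-treated with PDE inhibitor Ro20-1724 (0.1 mM final) and compound 10 min at room temperature, then stimulated with NKH477 (200nM […]) for 30 min. cAMP read by HTRF (665/620 nm).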

[11] = molecular target: D(2) dopamine receptor (Homo sapiens) (UniProt P14416); assay: Dopamine D2 receptor (DRD2) small molecule antagonists, cell-based qHTS assay (AID 1963595; active = well fitted inhibition curve with a large enough effect in the signal ratio in the repeat runs, with a control signal flat; the % refers to the signal ratio)
How it was run: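 Cells were plated and grown for 24 h at 37 °C. Ro20-1724 (0.1 mM final) went in first, then compound for 10 min. NKH477 (200 nM) with quinpirole (12 nM) followed for 30 min at RT, then HTRF detection reagents for 1 h.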

[12] = p53 small molecule agonists, cell-based qHTS assay with rat liver microsomes: qHTS cell viability counter screen (AID 1963580); note: nearly all actives have a fitted effect of over 45% in size
How it was run: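 Cytotoxicity counter screen: intracellular ATP measured by CellTiter-Glo luminescence in the same wells as the beta-lactamase reporter read, on HCT-116 p53RE-bla cells exposed 16 h at 37 C to compounds with rat liver microsomes and NADPH, each 0.5 mg/mL final.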

[13] = p53 small molecule agonists, cell-based qHTS assay (AID 1963582; active = well fitted activation curve with a large enough effect in the signal ratio in the repeat runs, not every such curve was filed as active; the % refers to the signal ratio)
How it was run: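 Read-out is beta-lactamase FRET fluorescence after 2 h at room temperature with LiveBLAzer B/G substrate. p53 response element-bla cells were treated 16 h at 37 C with compounds in DMSO, added 5 h after seeding.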

[14] = molecular target: 5-hydroxytryptamine receptor 2A (Homo sapiens) (UniProt P28223); assay: 5-hydroxytryptamine receptor 2A (HTR2A) small molecule antagonists, cell-based qHTS assay (AID 1963586); note: nearly all actives have a fitted effect of over 45% in size
Chain of 5-hydroxytryptamine receptor 2A (Homo sapiens) (P28223 whole entry, looked up): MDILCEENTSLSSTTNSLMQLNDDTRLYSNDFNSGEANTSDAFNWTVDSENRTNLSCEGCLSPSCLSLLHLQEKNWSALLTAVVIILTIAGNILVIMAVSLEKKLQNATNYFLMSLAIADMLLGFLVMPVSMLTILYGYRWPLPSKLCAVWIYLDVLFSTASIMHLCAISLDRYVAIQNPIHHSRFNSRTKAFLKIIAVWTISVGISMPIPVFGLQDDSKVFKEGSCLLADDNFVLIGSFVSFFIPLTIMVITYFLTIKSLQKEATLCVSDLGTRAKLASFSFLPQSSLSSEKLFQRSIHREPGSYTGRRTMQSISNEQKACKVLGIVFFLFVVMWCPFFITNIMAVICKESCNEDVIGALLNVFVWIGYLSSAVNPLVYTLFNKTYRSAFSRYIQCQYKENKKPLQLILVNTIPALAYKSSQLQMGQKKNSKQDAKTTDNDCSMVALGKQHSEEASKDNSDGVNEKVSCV
How it was run: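 CHO cells stably expressing human HTR2A were plated for 18 h at 37 C, then loaded with calcium dye for 1 h. Compounds were preincubated 5 min at room temperature before DOI (4 nM solution) was added. Kinetic fluorescence was read for 3 min.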

[15] = molecular target: Muscarinic acetylcholine receptor M1 (Homo sapiens) (UniProt P11229); assay: Cholinergic receptor muscarinic 1 (CHRM1) small molecule antagonists, cell-based qHTS assay (AID 1963588); note: nearly all actives have a fitted effect of over 40% in size
Chain of Muscarinic acetylcholine receptor M1 (Homo sapiens) (P11229 whole entry, looked up): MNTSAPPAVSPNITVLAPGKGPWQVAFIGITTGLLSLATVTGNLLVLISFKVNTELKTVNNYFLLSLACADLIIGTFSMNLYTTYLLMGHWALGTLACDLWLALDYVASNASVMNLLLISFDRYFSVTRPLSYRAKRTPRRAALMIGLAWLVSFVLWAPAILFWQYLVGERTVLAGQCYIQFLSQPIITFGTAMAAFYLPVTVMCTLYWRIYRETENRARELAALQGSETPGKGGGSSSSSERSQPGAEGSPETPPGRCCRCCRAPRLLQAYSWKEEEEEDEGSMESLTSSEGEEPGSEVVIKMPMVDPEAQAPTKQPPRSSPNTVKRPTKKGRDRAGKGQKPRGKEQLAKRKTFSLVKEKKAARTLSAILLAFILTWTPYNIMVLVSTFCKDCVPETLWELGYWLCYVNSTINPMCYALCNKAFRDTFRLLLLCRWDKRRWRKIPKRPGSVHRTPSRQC
How it was run: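 Compounds were tested at 15 concentrations in three independent runs. Dye-loaded CHRM1-CHO cells were exposed 5 min at room temperature before stimulation by acetylcholine added at 50nM. Intracellular calcium was read kinetically on FDSS for 3 min.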

[16] = molecular target: Muscarinic acetylcholine receptor M1 (Homo sapiens) (UniProt P11229); assay: Cholinergic receptor muscarinic 1 (CHRM1) small molecule agonists, cell-based qHTS assay (AID 1963589); note: nearly all actives have a fitted effect of over 35% in size
How it was run: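 Agonist-mode calcium-flux screen: compounds at 15 concentrations, three independent runs, were pin-transferred onto dye-loaded human CHRM1-CHO cells. Fluorescence was then recorded kinetically every second over minutes.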

[17] = cAMP Responsive Elements (CRE) small molecule agonists, cell-based qHTS assay (AID 1963590)
How it was run: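 Agonist mode: compound added to CRE-bla HEK 293T cells (2,000/well, 18 h after plating) for 3 h at 37 C/5% CO2. Reporter activity detected via FRET beta-lactamase substrate, 2 h room-temperature loading.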

[18] = molecular target: Beta-2 adrenergic receptor (Homo sapiens) (UniProt P07550); assay: Adrenergic beta2 receptor (ADRB2) small molecule agonists, cell-based qHTS assay (AID 1963593);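 note: CHO cells stably overexpressing human ADRB2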
How it was run: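 CHO cells stably over-expressing ADRB2 were plated overnight at 37C, then dosed with compounds plus a stimulation mix containing 100uM IBMX and 25uM Ro-20-1724 for 0.5hr at room temperature. cAMP was measured by HTRF competition, 1hr.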

[19] = molecular target: 5-hydroxytryptamine receptor 2A (Homo sapiens) (UniProt P28223); assay: 5-hydroxytryptamine receptor 2A (HTR2A) small molecule agonists, cell-based qHTS assay (AID 1963587); note: nearly all actives have a fitted effect of over 30% in size
How it was run: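 CHO cells stably expressing human HTR2A, plated 18 h, loaded with calcium dye 1 h at 37 C. Agonist mode: compounds added and intracellular calcium fluorescence recorded kinetically for 2 min at 1 sec intervals.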

Structure (SMILES) | Potency [1] | Potency [2] | Potency [3] | Potency [4] | Potency [5] | Potency [6] | Potency [7] | Potency [8] | Potency [9] | Potency [10] | Potency [11] | Potency [12] | Potency [13] | Potency [14] | Potency [15] | Potency [16] | Potency [17] | Potency [18] | Potency [19]
O=C1CCC(N2C(=O)c3ccccc3C2=O)C(=O)N1 (stereo unspecified) | inactive | inactive | inactive | inactive | inactive | inactive | inactive | inactive | inactive | inactive | inactive |  |  |  |  |  |  |  | 
CCCC(O)C(CC)CO (stereo unspecified) | inactive | inactive | inactive | inactive | inactive | inactive |  | inactive | inactive | inactive | inactive | inactive | inactive | inactive | inactive | inactive | inactive | inactive | 
CC1=CC(C)(C)Nc2ccccc21 | inactive | inactive | inactive |  | inactive | inactive | inactive | inactive | inactive | inactive | inactive | inactive | inactive | inactive | inactive | inactive | inactive | inactive | inactive
CCn1c2ccccc2c2cc(N)ccc21 | inactive |  | inactive |  |  | inactive |  | inactive | 67.9 µM (active) and inactive |  | inactive |  | inactive | inactive | inactive | inactive | inactive | inactive | inactive
CC(=O)Nc1cccc(O)c1 | inactive | inactive | inactive | inactive |  | inactive | inactive | inactive | inactive | inactive | inactive |  | inactive |  |  |  | inactive | inactive | 
CN/C(=C\[N+](=O)[O-])NCCSCc1csc(CN(C)C)n1 | inactive | inactive | inactive | inactive | inactive | inactive | inactive | inactive |  | inactive | inactive | inactive | inactive |  |  |  | inactive |  | 
Cc1cc(C(C)(C)C)c(O)c(C(C)(C)C)c1 | inactive | inactive |  | inactive | inactive | inactive |  | inactive | inactive | inactive | inactive | inactive | inactive | inactive | inactive | inactive | inactive | inactive | inactive
CCN(CC)CCOC(=O)c1ccc(N)cc1 |  | inactive | inactive | inactive | inactive | inactive | inactive | inactive | inactive | inactive | inactive | inactive | inactive |  |  |  | inactive |  | 
CN(C)C(=O)Nc1ccc(Cl)c(Cl)c1 | inactive | inactive | inactive | inactive | inactive | inactive | inactive | inactive | inactive | inactive | inactive |  |  | inactive | inactive | inactive | inactive |  | inactive
Cc1cc(=O)oc2cc(O)ccc12 | inactive | inactive | inactive | inactive | 36.3 µM (active) and 22.9 µM (active) | inactive | inactive |  | inactive | inactive | inactive | inactive | inactive | inactive | inactive | inactive | inactive | inactive | inactive
CCCCCCCC(=O)OC | inactive | inactive | inactive | inactive | inactive | inactive |  | inactive | inactive | inactive and 61.1 µM (active) | inactive | inactive | inactive | inactive | inactive | inactive | inactive | inactive | inactive
c1ccc2scnc2c1 | inactive | inactive | inactive | inactive | inactive | inactive | inactive | inactive | inactive | inactive | inactive |  | inactive | inactive | inactive | inactive |  | inactive | inactive
CC(=O)c1ccccn1 | inactive | inactive | inactive | inactive | inactive | inactive | inactive | inactive | inactive | inactive | inactive | inactive | inactive | inactive |  | inactive | inactive |  | inactive
